5 compounds from PubChem BioAssay AID743289 (Broad Institute, 2014) can be followed below.

This is one part of the list. The source made the active and inactive calls.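 The calls were made as follows: active = compounds lowering fluorescence whose fitted half-maximal concentration is no more than twice their top tested dose; inconclusive = flat fit with 30 to 70% inhibition, or poor fit; inactive = the rest.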

Caspase-1 (Homo sapiens), sequence (P29466 whole entry, looked up): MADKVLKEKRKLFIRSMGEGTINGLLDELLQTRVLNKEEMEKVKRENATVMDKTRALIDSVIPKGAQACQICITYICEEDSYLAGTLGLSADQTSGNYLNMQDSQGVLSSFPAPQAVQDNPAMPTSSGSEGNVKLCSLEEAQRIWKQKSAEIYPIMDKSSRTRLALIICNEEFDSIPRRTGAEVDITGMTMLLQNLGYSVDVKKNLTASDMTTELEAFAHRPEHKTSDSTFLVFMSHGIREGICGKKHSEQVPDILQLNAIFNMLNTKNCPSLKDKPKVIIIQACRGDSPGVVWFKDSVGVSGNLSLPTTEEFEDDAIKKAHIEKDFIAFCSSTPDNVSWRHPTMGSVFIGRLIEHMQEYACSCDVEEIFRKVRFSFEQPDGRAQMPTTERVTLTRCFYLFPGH

This assay has as its target Caspase-1 (Homo sapiens) (UniProt P29466). The experiment in a line: human caspase-1 inhibitors, dose response, selectivity assay for caspase-6 inhibitor project, biochemical, Z-YVAD-R110 fluorescence, cherry-pick, set 2 (AID 743289). Conditions: purified caspase-1, Z-YVAD-R110 cleavage fluorescence; series mostly up to 35 µM.
As for `CCN(CC)CCCC(C)n1c2nc(=O)[nH]c(=O)c-2nc2cc(Cl)ccc21` (stereo not given), the compound was classed as inactive.
With `CNS(=O)(=O)c1cccc(C(=O)OCC(=O)N2c3ccccc3NC(=O)C2(C)C)c1` the entry was “inactive”; with `O=c1ccc2c(-c3ccccc3S(=O)(=O)O)c3ccc(O)c(O)c3oc-2c1O`, “inactive”; with `Cc1c(CCC(=O)O)c(=O)oc2c(C)c(OCc3ccccc3Cl)ccc12`, “inactive”.
The same measure for `COc1cc(NC(=O)COC(=O)c2ccc([N+](=O)[O-])s2)cc(OC)c1OC`: “inactive”.
